{"source": "the OligoGym collection"}
{"biological_target": "UBA3", "experiment": "pooled miR-30 sensor sort-seq; sequence = guide strand", "conditions": "shRNA"}
{"sequence": "TTGTCGATAGAAAGTGTCGTTA", "sensor-assay potency score (higher = more potent)": -0.471}
{"sequence": "TTGCAGAGAAGCACTATTGGTT", "sensor-assay potency score (higher = more potent)": -0.184}
{"sequence": "TAGAACTTTACATGTATCTAAC", "sensor-assay potency score (higher = more potent)": -0.95}
{"sequence": "ATCTACATCATTAAACACCAAG", "sensor-assay potency score (higher = more potent)": -1.38}
{"sequence": "TTCTTGTCCATCAACAAGCCCC", "sensor-assay potency score (higher = more potent)": -0.667}
{"sequence": "TTACATACTCAATACAGTGTTC", "sensor-assay potency score (higher = more potent)": -0.397}
{"sequence": "TTAAAATCTTGAATCTTGTTGA", "sensor-assay potency score (higher = more potent)": 0.888}
{"biological_target": "UBE2F", "experiment": "pooled miR-30 sensor sort-seq; sequence = guide strand", "conditions": "shRNA"}
{"sequence": "TTTGAGACCATCGTCACGCTTC", "sensor-assay potency score (higher = more potent)": 0.155}
{"sequence": "TTTATTCCGGAAGTCCTCCTTG", "sensor-assay potency score (higher = more potent)": -0.121}
{"sequence": "TTCTGCAGCTTCAATATTCAGT", "sensor-assay potency score (higher = more potent)": -0.23}
{"sequence": "AACTGTAACACAGTCCATGGGC", "sensor-assay potency score (higher = more potent)": -0.0499}
{"sequence": "TTCTCCATCTACAATGAGCAGT", "sensor-assay potency score (higher = more potent)": -0.914}
{"sequence": "TTTAACAAGCAATTTGTCTCTC", "sensor-assay potency score (higher = more potent)": 0.519}
{"sequence": "ACAAACTGTAACACAGTCCATG", "sensor-assay potency score (higher = more potent)": -1.41}
{"sequence": "TTCAAGTTCTGCAACCTCTTTA", "sensor-assay potency score (higher = more potent)": 0.721}
{"sequence": "TAGTCATCCACTTTATTCCGGA", "sensor-assay potency score (higher = more potent)": -0.0909}
{"sequence": "TTTGTCTCTCACAGAAACCCTC", "sensor-assay potency score (higher = more potent)": -0.658}
{"sequence": "TTAACAAGCAATTTGTCTCTCA", "sensor-assay potency score (higher = more potent)": -0.236}
{"sequence": "TAGCTGAAAACAATGAAGCTTG", "sensor-assay potency score (higher = more potent)": -0.377}
